Experimental data from paper PMC10668032, “Altered binding affinity of SIX1-Q177R correlates with enhanced WNT5A and WNT pathway effector expression in Wilms tumor”.
The full ranking holds about 33,000 sequences; the median of “e-score” is about -0.053, and the highest 2% start at about 0.38. The full list was thinned out, with the highest values kept by preference.

target: T1, SIX1 homeodomain (reference allele) (human, UniProt Q15475 108-198); assay: universal protein binding microarray; Universal all-10-mer PBM (8x60K, AMADID 030236), 300 nM GST-tagged protein, Alexa Fluor 488 anti-GST; buffer, salt, pH and temperature not stated (as in Berger); high values mean tight binding; settings: protein: ivt; tags: N-terminal GST; dsDNA, one strand shown
T1 sequence: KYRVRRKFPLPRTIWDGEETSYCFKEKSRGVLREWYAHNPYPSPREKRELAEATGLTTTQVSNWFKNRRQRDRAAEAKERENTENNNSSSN
Method in brief: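 Homeodomains fused to GST were made by in vitro transcription/translation and measured by anti-GST western blot with a recombinant GST standard curve. At 300 nM final concentration, they were applied in duplicate to universal 'all 10-mer' protein binding microarrays (8×60K format).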

Sequence	binding signal
AGGCGTAT	0.318 ± 0.00622 E-score
GATATAGA	0.318 ± 0.034 E-score
GTGTCCCA	0.204 ± 0.0515 E-score
GGTTAGAA	0.153 ± 0.0251 E-score
CATACCGG	0.166 ± 0.0474 E-score
AGATACGG	0.401 ± 0.00895 E-score
ATCGGAAT	0.172 ± 0.0652 E-score
ATATCGTA	0.402 ± 0.0509 E-score
CGAGGATA	0.384 ± 0.0112 E-score
CACACCCC	0.26 ± 0.0792 E-score
AAGAGGAT	0.212 ± 0.00759 E-score
ACAGTATC	0.402 ± 0.0345 E-score
AACCTATC	0.246 ± 0.0031 E-score
ATCTGCCA	0.187 ± 0.0302 E-score
GCCGGATA	0.409 ± 0.0137 E-score
GATACCAA	0.4303 ± 0.00174 E-score
GATCACAC	0.351 ± 0.0284 E-score
CGGATCCA	0.406 ± 0.0429 E-score
ATCTCTCA	0.252 ± 0.0252 E-score
ACTATCTG	0.178 ± 0.0443 E-score
ATCTCCGA	0.258 ± 0.0265 E-score
AGATAAAG	0.183 ± 0.0397 E-score

Sequence	binding signal
AGTATCGG	0.4293 ± 0.0041 E-score
AATACTGT	0.183 ± 0.00786 E-score
AGGATCTG	0.244 ± 0.0478 E-score
AGTCGGAT	0.296 ± 0.0281 E-score
ATATGTTC	0.334 ± 0.0471 E-score
GAGTGATC	0.336 ± 0.0148 E-score
GGTGTCCA	0.314 ± 0.0555 E-score
GTATACCA	0.364 ± 0.00595 E-score
ATCGCTCA	0.192 ± 0.00955 E-score
CTACCATA	0.167 ± 0.0746 E-score
AAGGGATA	0.37 ± 0.0084 E-score
GCGATCTA	0.218 ± 0.0326 E-score
ACGTGATC	0.302 ± 0.0538 E-score
TACGATAA	0.175 ± 0.0264 E-score
CGATAGTA	0.263 ± 0.0297 E-score
ACCTATCT	0.195 ± 0.01 E-score
AATGATCT	0.369 ± 0.0567 E-score
ATCTAGAT	0.26 ± 0.0531 E-score
GATCTGCA	0.258 ± 0.0208 E-score
GGATCAAC	0.39 ± 0.0049 E-score
CGTTAGTA	0.194 ± 0.00764 E-score
GAACGATC	0.236 ± 0.00301 E-score

Sequence	binding signal
CCCCTATC	0.405 ± 0.0204 E-score
CCTGATAC	0.4721 ± 0.0017 E-score
ATACTATC	0.401 ± 0.0105 E-score
ATACGATC	0.388 ± 0.00595 E-score
AGCGATCG	0.211 ± 0.0392 E-score
ACCGATCA	0.2912 ± 0.000771 E-score
ACGGTATG	0.157 ± 0.0316 E-score
GGTATTAA	0.366 ± 0.0749 E-score
AGTGTGAT	0.247 ± 0.0427 E-score
GATCCATA	0.357 ± 0.0223 E-score
CTATCCAC	0.219 ± 0.0193 E-score
ATAAATAT	0.168 ± 0.1 E-score
ATGAGATA	0.262 ± 0.0851 E-score
CTTGGATC	0.295 ± 0.0145 E-score
CTGATAGC	0.319 ± 0.0368 E-score
ATCGGGTA	0.337 ± 0.0486 E-score
GATACCAC	0.462 ± 0.0103 E-score
ATACGAAG	0.199 ± 0.0115 E-score
GGGATAAA	0.212 ± 0.0282 E-score
ACTAATAC	0.225 ± 0.029 E-score
ACCTGATA	0.401 ± 0.0362 E-score
GTATGAGA	0.167 ± 0.0275 E-score

Sequence	binding signal
GATCCTAC	0.32 ± 0.0262 E-score
ATCAGGTA	0.2929 ± 0.00141 E-score
CAGGTATC	0.4642 ± 0.00145 E-score
AGGTGATC	0.359 ± 0.0112 E-score
CATACGGA	0.178 ± 0.0693 E-score
ATATGACA	0.2181 ± 0.00196 E-score
TGTATCAA	0.41 ± 0.0207 E-score
AAAGATAT	0.351 ± 0.0934 E-score
CATATGGG	0.179 ± 0.0474 E-score
ATACTTCG	0.304 ± 0.058 E-score
ATCATTTC	0.1962 ± 0.00187 E-score
CTATCACC	0.35 ± 0.0258 E-score
CCGTATAA	0.226 ± 0.0709 E-score
AACGGGTA	0.159 ± 0.0738 E-score
ATCCCATG	0.311 ± 0.0488 E-score
CTATATAC	0.275 ± 0.0339 E-score
AAGCCGAT	0.211 ± 0.0118 E-score
ATCCCCAC	0.347 ± 0.0302 E-score
ACACCCGG	0.344 ± 0.043 E-score
AATATCAA	0.225 ± 0.165 E-score
GACTGATC	0.272 ± 0.0144 E-score
